AmpC detergent – blocks E. coli AmpC beta-lactamase in detergent assay. P00811. Potency, µM (series often up to 114 µM), actives largely listed as inhibitors. AID 485294. AmpC hydrolysis of nitrocefin, absorbance 480 nm, 0.01% Triton. 370,000 compounds, 0.041% hits; also: nearly all actives have a fitted effect of over 25% in size
Target sequence (P00811 whole entry, looked up): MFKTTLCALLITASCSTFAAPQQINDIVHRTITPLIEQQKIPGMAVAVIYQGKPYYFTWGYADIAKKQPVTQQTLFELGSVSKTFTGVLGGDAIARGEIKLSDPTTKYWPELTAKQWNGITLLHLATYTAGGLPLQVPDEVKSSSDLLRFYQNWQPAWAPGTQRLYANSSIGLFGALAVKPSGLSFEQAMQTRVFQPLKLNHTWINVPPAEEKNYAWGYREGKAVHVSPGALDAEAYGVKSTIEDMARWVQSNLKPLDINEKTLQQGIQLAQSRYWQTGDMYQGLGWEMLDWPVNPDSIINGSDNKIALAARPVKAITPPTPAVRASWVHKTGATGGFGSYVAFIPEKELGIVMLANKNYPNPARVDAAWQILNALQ
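20 mM phosphate pH 7.0 + 0.01% (detergent screen) or 0.0001% Triton X-100; 5.3 nM AmpC reagent; cpd preinc 15 min RT; nitrocefin (800 uM stock) to start; A480 q20 s × 4 min; Activity was normalised to no-enzyme and no-compound control wells.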
AMA1 RON2 block – inhibitors of Plasmodium falciparum AMA1-RON2 interaction. AlphaScreen AMA1-biotinylated RON2 peptide binding. Potency, µM (doses to about 58.2 µM), usual class: inhibitors. 360,000 compounds, 0.2% hits. AID 720542; also: nearly all actives have a fitted effect of over 45% in size
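AMA1 (3D7) with his tag at 25 nM final met compounds first, then biotinylated RON2 peptide at 25 nM; detection used donor plus acceptor beads, 10 µg/mL apiece, read by AlphaScreen after 30 min at room temperature.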
AmpC no deterg – AmpC beta-lactamase inhibition without detergent | P00811 | AmpC nitrocefin hydrolysis, absorbance 480 nm, 0.0001% Triton | Potency, µM (top dose mostly 57.1 µM), hits mostly inhibitors | 330,000 compounds, 0.52% hits | AID 485341; also: nearly all actives have a fitted effect of over 20% in size
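20 mM phosphate pH 7.0 + 0.01% (detergent screen) or 0.0001% Triton X-100; 5.3 nM AmpC reagent; cpd preinc 15 min RT; nitrocefin (800 uM stock) to start; A480 q20 s × 4 min; Activity was normalised to no-enzyme and no-compound control wells.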
SARS PLpro yeast – SARS-CoV PLP inhibition in yeast; Potency, µM (series often up to 32.9 µM), usual class: activators; S. cerevisiae expressing SARS-CoV PLpro, growth rescue; 330,000 compounds, 0.19% hits; calls by dose curve; also: nearly all actives have a fitted effect of over 55% in size
CHX counter – counter-screen for Shiga toxin inhibitors: cycloheximide protein synthesis inhibition. cell reporter, cycloheximide protein synthesis inhibition counterscreen. 300,000 compounds, 12% hits. AID 2314. max response, %; in the data active = max response mostly above about 13%, no sharp cut-off; inactive = mostly below about 14%; also: read at 38.3 µM for the half of the compounds with a filed dose
Shiga inhibitor – blocks Shiga toxin action in Vero cells. inhibition, % at 38.7 µM. Vero cells, Shiga toxin protein synthesis inhibition reporter. 290,000 compounds, 9.2% hits; in the data active = inhibition mostly above about 28%, no sharp cut-off; inactive = mostly below about 43%
Numbers stand for hits; . = inactive; ? = inconclusive; / = not tested or not shown; + = active, no number; ! = not confirmed by another sample; [ ] = remark or other dose. This excerpt belongs to a sample that is enriched for hits. Unless noted, calls follow the shape of the dose curve; as a rule, active = well fitted curve in the direction sought with a large enough effect; inconclusive = small, poorly fitted or top-dose-only effect, or another doubt; inactive = no such curve, though single readings can be large; an effect the other way counts as inactive or inconclusive.

SMILES	AmpC detergent	AMA1 RON2 block	AmpC no deterg	SARS PLpro yeast	CHX counter	Shiga inhibitor
FC(F)(F)c1ccnc(N2CCN(Cc3cnc(-c4ccccc4)[nH]3)CC2)c1	.	.	.	.	63	61
O=S(=O)(Nc1nc2c(s1)CCCC2)c1ccc(Br)cc1	.	.	.	?	.	.
CC1(C)CC(c2nc(-c3ccc([N+](=O)[O-])cc3)cs2)CCO1 (centres undefined)	.	?	.	.	17	.
CCc1ccc(/C=C2\SC(=S)N(CCCC(=O)Nc3ccccn3)C2=O)cc1	.	.	.	.	.	.
CCOC(=O)c1nc(NCCc2ccccc2)sc1C	.	?	.	.	53	133
COc1ccc(Nc2nc(N)c([N+](=O)[O-])c(N3CCCC3)n2)cc1	.	.	.	.	17	.
Cc1ccc(SCC(=O)O/N=C(\N)c2ccncc2)cc1	?	.	.	.	37.3	.
c1ccc(-c2cnn3nnnc3n2)cc1	.	.	.	.	.	.
CC(NS(=O)(=O)c1ccc(Br)cc1)C(c1cccs1)N1CCN(C)CC1 (centres undefined)	?	.	45µM	.	.	.
Cc1[nH]n(C(N)=S)c(=O)c1N=Nc1ccc(S(=O)(=O)N2CCCCCC2)cc1	?	.	.	?	.	.
COCCSc1nnc(NC(=O)c2ccc(NC(C)=O)cc2)s1	.	.	.	.	.	.
Cc1cc(=O)[nH]c(N=N/C(=N/Nc2ccccc2C)c2ccccc2)n1	.	.	.	.	.	.
COC(=O)c1cc[n+](CC(=O)c2ccccc2)cc1	.	.	.	.	26	.
CCCS(=O)(=O)N1CCC(C(=O)NCCCOCC)CC1	.	.	.	.	.	.
CSc1nsc(SCc2ccc(F)cc2)n1	.	.	.	.	13	.
COc1ccc(-c2nc(C)c(C(C)=O)n2O)cc1	.	.	.	.	.	.
O=C(N/N=C/c1cccc(OC(=O)N2CCOCC2)c1)c1cccs1	.	.	.	.	27	.
Cn1c(SC2CCCCC2=O)nnc1-c1ccncc1 (centres undefined)	.	.	.	.	.	.
COc1cccc(-n2c(=O)c3sccc3n(CC(=O)NC3CCCCC3)c2=O)c1	.	.	.	.	.	.
COc1ccc(C=NNc2ccc([N+](=O)[O-])cc2S(=O)(=O)Nc2ccccc2C(=O)O)cc1OC	/	.	.	.	/	/
COc1ccc(OC)c2sc(N3CCCCC3)nc12	.	.	.	.	36	66
O=C(Nc1nccs1)c1ccc2c(=O)n3c(nc2c1)CCCCC3	.	.	.	.	19	98
CSc1nsc(SCC(=O)Nc2ccccc2F)n1	.	.	.	.	31	58
O=C(NCCc1ccc(Cl)cc1)c1ccc(OCC2CCCO2)cc1 (centres undefined)	?	.	.	.	33	92
O=C1OC(c2cccs2)=N/C1=C\c1ccc(-c2ccccc2Cl)o1	.	.	.	.	.	.
SMILES	AmpC detergent	AMA1 RON2 block	AmpC no deterg	SARS PLpro yeast	CHX counter	Shiga inhibitor
Cc1nn(-c2ccc(Cl)nn2)c(=O)c2ccccc12	.	.	.	.	26.5	.
O=C(On1c(-c2ccccc2)nc2ccccc2c1=O)c1ccco1	.	.	/	/	.	.
CCC(C(=O)NC1CCCCC1)N(CC1CCCO1)C(=O)CNS(=O)(=O)c1ccc(OC)cc1 (centres undefined)	.	.	.	.	.	.
COc1cccc(C2=NOC(C(=O)NCc3ccco3)C2)c1 (centres undefined)	.	.	.	.	.	.
CN1/C(=C\C(=O)COC(=O)c2nccnc2N)C(C)(C)c2ccccc21	.	.	.	.	/	/
CC(C)NC(=O)c1ccc2c3n(nc2c1)-c1ccccc1CO3	.	.	.	.	22	.
CC(=O)N1CCc2c(sc(NC(=O)c3ccc([N+](=O)[O-])o3)c2C#N)C1	.	.	.	.	.	82
CCN1CCc2c(OCC(=O)Nc3ccccc3)cccc2C1=O	.	.	.	.	.	.
O=C(NCCC1=CCCCC1)c1cc2ccccc2oc1=O	.	.	.	.	18.9	67.2
Cc1ccc(OCC(=O)c2cc(C)n(-c3ccccc3)c2C)c([N+](=O)[O-])n1	.	.	.	.	46	64
CCCN(CCC)S(=O)(=O)c1ccc(C(=O)N2CCN(C)CC2)cc1	.	.	.	.	.	.
Cc1ccccc1C(=O)NCCOc1ccccc1Cl	.	.	.	.	36	/
COc1ccc(C(=O)CSc2nnc(-c3cc(C)cc(C)c3)o2)cc1	.	.	.	.	.	.
c1cnc2c(c1)ccc1cccnc12	?	.	.	.	+!	.
CCOc1cccc(C(=O)NC(=S)NCc2cccnc2)c1	.	.[2.32 µM]	.	.	.	.
Nc1nc2ccc(C(=O)Nc3ccccc3)cc2s1	.	.	.	.	93	168
Cn1c(/C(C#N)=C/c2ccc(-c3ccc(S(N)(=O)=O)cc3)o2)nc2ccccc21	.	.	20µM	.	.	.
COc1ccc(C(NC(=O)/C=C/c2ccco2)c2ccc(OC)c(OC)c2)cc1 (centres undefined)	.	.	.	.	42	85
C=CCn1c(Cc2cccs2)nnc1SCC(=O)c1ccc(F)cc1	.	.	.	.	15	.
O=C(Cc1ccccc1)Nc1cccc(-c2nc3ncccc3o2)c1	.	.	.	.	.	.
O=[N+]([O-])c1ccc(N2CCN(c3nc(-c4ccc(Cl)cc4)cs3)CC2)cc1	.	.	.	.	.	.
Cc1ccc(C)c(OCC(=O)Nc2ccc3c(c2)OCO3)c1C	.	.	.	.	.	.
CC(=O)N1N=C(c2ccc(NS(C)(=O)=O)cc2)CC1c1ccc2nccnc2c1 (centres undefined)	.	.	.	.	.	.
O=C(/C=C/Nc1ccc(F)cc1)c1cccs1	/	.	/	/	/	/
O=C(Nc1ccccc1)C(=O)c1c[nH]c2ccccc12	.	.	.	.	31	67
SMILES	AmpC detergent	AMA1 RON2 block	AmpC no deterg	SARS PLpro yeast	CHX counter	Shiga inhibitor
CNC(=O)N(O)C1N(/N=C/c2ccccc2O)C(=S)SC1(C)C (centres undefined)	.	.	.	.	15	.
COCCNC(=O)C1CCCN(C(=O)c2cc(C(C)(C)C)nn2C)CC1 (centres undefined)	/	.	/	/	/	/
O=C1CCC(C(=O)Nc2ccc(Cl)cc2)N1 (centres undefined)	.	.	.	.	.	.
CC(=O)c1cccc(OCc2cc(C(=O)N3CCSCC3)no2)c1	.	.	.	?	48.2	149.5
Cc1ccc(-n2ncc(Cl)c2C(=O)NC2CC2)cc1	.	.	.	.	49	93
CCCn1c(O)c(N=NC(=O)c2ccco2)c2ccccc21	.	.	.	.	.	53
COc1cc2c(cc1OC)CC(=O)NC=C2	.	.	.	.	.	.
NNc1cc(C(=O)O)ccc1Cl	.	.	.	.	.	.

High-throughput results (PubChem BioAssay)
